For 39 compounds, Potency results are on record in PubChem BioAssay (Tox21).

Values joined by “and” are separate entries in the source; they are usually repeats but may differ in a detail not shown here. Equal values may be shown once. Active and inactive are the calls of the source. Entries that show only a call come without a potency. Calls come from the whole dose curve.

For this test, the target named is Gonadotropin-releasing hormone receptor (Homo sapiens) (UniProt P30968). Nature of the test: Human gonadotropin-releasing hormone receptor (GnRHR) small molecule agonists, calcium flux assay in GnRHR-HEK293 cells (AID 1920063). Note: nearly all actives have a fitted effect of over 35% in size. The procedure, abridged:
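HEK293 cells stably expressing human GnRHR were plated 18 h at 37 °C, loaded with calcium dye 1 h at 37 °C, then given compound in agonist mode; fluorescence (Ex/Em 480/540) read kinetically for 3 min at 1 s intervals.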
On the technique in general: Calcium flux is commonly read through the fluorescence of an indicator in the cells.
Potency is the fitted concentration of half-maximal effect.

Gonadotropin-releasing hormone receptor (Homo sapiens), sequence (P30968 whole entry, looked up): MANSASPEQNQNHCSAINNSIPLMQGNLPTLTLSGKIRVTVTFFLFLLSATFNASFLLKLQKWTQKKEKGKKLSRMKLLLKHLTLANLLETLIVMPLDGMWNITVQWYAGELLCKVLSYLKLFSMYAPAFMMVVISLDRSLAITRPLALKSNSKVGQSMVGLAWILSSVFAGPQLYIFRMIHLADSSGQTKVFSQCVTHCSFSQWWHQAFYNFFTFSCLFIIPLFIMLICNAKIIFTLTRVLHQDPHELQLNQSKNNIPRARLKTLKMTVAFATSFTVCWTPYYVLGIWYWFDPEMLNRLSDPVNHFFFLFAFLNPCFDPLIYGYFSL

On to `C[C@@H]1O[C@@H](O[C@H]2C[C@@H](O)[C@]3(CO)[C@H]4[C@H](O)C[C@]5(C)[C@@H](C6=CC(=O)OC6)CC[C@]5(O)[C@@H]4CC[C@]3(O)C2)[C@H](O)[C@H](O)[C@H]1O`, for which the Potency entry is “inactive”.

Turning to `Cn1cc(-c2ccccc2)c(=O)c(-c2cccc(C(F)(F)F)c2)c1`, the Potency entry was “inactive”. Under `c1cc2c3c(cccc3c1)CC2` stands “inactive”; under `CC1OC(C)OC(C)O1` (centres undefined), “inactive”. `COc1ccc2c3c1O[C@H]1[C@H](O)CC[C@H]4[C@@H](C2)N(C)CC[C@@]341`: the Potency result is “inactive”. Take `CCCN(CCOc1c(Cl)cc(Cl)cc1Cl)C(=O)n1ccnc1`: the Potency result was “inactive”. The value for `Cc1ccc(Cl)c(O)c1` was “inactive”; that for `O=[N+]([O-])c1ccc(Cl)c(Cl)c1` was “inactive”; that for `CCCCCCCCCc1ccc(O)cc1` was “inactive”. Under `CCCCN(CCCCO)N=O` stands “inactive”; under `CCCSC(=O)Cl`, “inactive”; under `CNC(=O)O/N=C/C(C)(C)SC`, “inactive”. As for `COc1ccc(CO)cc1`, the Potency result was “inactive”. The value for `Clc1ccc(Cl)c(Cl)c1` was “inactive”; that for `CCOC(=S)S` was “inactive”.

On to `O=C(CBr)c1ccc(O)cc1`, for which the Potency entry was “inactive”. In the case of `O=Cc1ccco1`, the Potency result was “inactive”. The value for `COP(=S)(OC)SCn1nnc2ccccc2c1=O` was “inactive”. Under `CC(C)OC(=O)Nc1cccc(Cl)c1` stands “inactive”.

As to `CCC[CH2][Sn]([Cl])([Cl])[Cl]`, the Potency result was “inactive”.

With `CCC[CH2][Sn]([Cl])([CH2]CCC)[CH2]CCC`, the Potency was 7.78 µM (active) and 38.9 µM (active).

On to `N#CS`, for which the Potency result was “inactive”.

On to `Oc1ccc(Cl)cc1`, for which the Potency result was “inactive”. `CC1COC2(c3ccccc3Cl)c3cc(Cl)ccc3NC(=O)CN12` (centres undefined): the Potency result was “inactive”. Consider `BrC(Br)Br`, for which the Potency entry is “inactive”. Under `OCC(Cl)CCl` (centres undefined) stands “inactive”. In the case of `c1ccc2c(c1)-c1cccc3cccc-2c13`, the Potency result is “inactive”. The value for `CNc1cnn(-c2cccc(C(F)(F)F)c2)c(=O)c1Cl` was “inactive”. The value for `CN(C)c1ccc(N=O)cc1` was “inactive”.

In the case of `CON(C)C(=O)Nc1ccc(Cl)c(Cl)c1`, the Potency result was “inactive”.

Regarding `CC(Cl)Cl`, the Potency result was “inactive”. With `COc1cc2c(cc1OC)[C@@]13CCN4CC5=CCO[C@H]6CC(=O)N2[C@H]1[C@H]6[C@H]5C[C@H]43`, the Potency result was “inactive”. Under `ClCC(Cl)CCl` stands “inactive”; under `Nc1ccccc1`, “inactive”.

`Nc1cccc(Cl)c1`: the Potency result was “inactive”. The value for `CCCCc1c(C)nc(NCC)[nH]c1=O` was “inactive”; that for `C[C@]12CC[C@H]3[C@@H](CCC4=CC(=O)CC[C@@H]43)[C@@H]1CC[C@@H]2O` was “inactive”; that for `CN=C=S` was “inactive”. Under `Nc1nc(N)nc(NC2CC2)n1` stands “inactive”.
